# Like-named read-outs stand apart in the source and are kept apart here.
# Columns and labels:
# Design in all cases: species or system human, MV4-11 + K-562 + COLO205 + SK-N-BE2 + OVCAR-8
# ATM = conditions: read-out: apparent Kd, compound concentrations: 100 nM and 1000 nM (sheet 'Samples'), n = 1
# AURKA = conditions: read-out: apparent Kd, n = 1
# EPHA4 = conditions: read-out: apparent Kd, n = 1
# EPHA5 = conditions: read-out: apparent Kd, n = 1
# EPHB2 = conditions: read-out: apparent Kd, n = 1
# EPHB4 = conditions: read-out: apparent Kd, n = 1
# PRKACA = conditions: read-out: apparent Kd, n = 1
# PRKACB = conditions: read-out: apparent Kd, compound concentrations: 100 nM and 1000 nM (sheet 'Samples'), n = 1
# TNK1 = conditions: read-out: apparent Kd, n = 1
# CAMKK2 = conditions: read-out: apparent Kd, n = 1
# CHEK1 = conditions: read-out: apparent Kd, n = 1
# CSNK1D = conditions: read-out: apparent Kd; compound concentrations:100 nM and 1000 nM (sheet 'Samples'); n = 1
# MAPK10 = conditions: read-out: apparent Kd; compound concentrations:100 nM and 1000 nM (sheet 'Samples'); n = 1
# MARK3 = conditions: read-out: apparent Kd, n = 1
# PIP4K2C = conditions: read-out: apparent Kd, n = 1
# PRKAG2 = conditions: read-out: apparent Kd, n = 1
# RPS6KA4 = conditions: read-out: apparent Kd, n = 1
# MAPK9 = conditions: read-out: apparent Kd; compound concentrations:100 nM and 1000 nM (sheet 'Samples'); n = 1
# STK4 = conditions: read-out: apparent Kd; compound concentrations:100 nM and 1000 nM (sheet 'Samples'); n = 1
# [1] = compound concentrations:100 nM and 1000 nM (sheet 'Samples')
smiles,measurement,setting,value
CN(c1ccc(NC(=O)Nc2cccc(Cl)c2)cc1)c1ccnc(N)n1.Cl [GW830707A],potency estimated from few doses,ATM; CATDS: 7.3316367539925598E-2,0.00481 µM
same,potency estimated from few doses,"AURKA; compound concentrations: 100 nM and 1000 nM (sheet 'Samples'), CATDS: 1.10158492855777E-2",1.1 µM
same,potency estimated from few doses,"EPHA4; compound concentrations: 100 nM and 1000 nM (sheet 'Samples'), CATDS: 2.6652421745355599E-2",0.0262 µM
same,potency estimated from few doses,"EPHA5; compound concentrations: 100 nM and 1000 nM (sheet 'Samples'), CATDS: 2.89918726046417E-2",0.022 µM
same,potency estimated from few doses,"EPHB2; compound concentrations: 100 nM and 1000 nM (sheet 'Samples'), CATDS: 3.95108410825031E-2",0.0124 µM
same,potency estimated from few doses,"EPHB4; compound concentrations: 100 nM and 1000 nM (sheet 'Samples'), CATDS: 6.0687941062208699E-2",0.0063 µM
same,potency estimated from few doses,"PRKACA; compound concentrations: 100 nM and 1000 nM (sheet 'Samples'), CATDS: 2.4809932188679999E-2",0.0307 µM
same,potency estimated from few doses,PRKACB; CATDS: 1.9106655898432998E-2,0.0607 µM
same,potency estimated from few doses,"TNK1; compound concentrations: 100 nM and 1000 nM (sheet 'Samples'), CATDS: 0.104039802479183",0.00301 µM
CC(C)N1CCC(n2cnc(-c3ccc(F)cc3)c2-c2ccnc(N)n2)CC1 [SB-223132],potency estimated from few doses,AURKA; [1],0.931 µM
same,potency estimated from few doses,CAMKK2; [1],0.94 µM
same,potency estimated from few doses,CHEK1; [1],1.74 µM
same,potency estimated from few doses,CSNK1D,0.0251 µM
same,potency estimated from few doses,EPHA4; [1],0.692 µM
same,potency estimated from few doses,EPHA5; [1],0.545 µM
same,potency estimated from few doses,EPHB2; [1],0.385 µM
same,potency estimated from few doses,EPHB4; [1],0.314 µM
same,potency estimated from few doses,MAPK10,1.33 µM
same,potency estimated from few doses,MARK3; [1],1.77 µM
same,potency estimated from few doses,PIP4K2C; [1],1.2 µM
same,potency estimated from few doses,PRKACA; [1],1.71 µM
same,potency estimated from few doses,PRKAG2; [1],1.04 µM
O=C1N=C(NCCc2ccc(Cl)cc2)S/C1=C\c1ccc2ncccc2c1 [RO4498479-000],potency estimated from few doses,"AURKA; compound concentrations: 100 nM and 1000 nM (sheet 'Samples'), CATDS: 1.0602350822893101E-2",0.486 µM
same,potency estimated from few doses,"CAMKK2; compound concentrations: 100 nM and 1000 nM (sheet 'Samples'), CATDS: 9.9016852028132405E-3",0.568 µM
same,potency estimated from few doses,"CHEK1; compound concentrations: 100 nM and 1000 nM (sheet 'Samples'), CATDS: 7.8682297996918397E-3",1.07 µM
same,potency estimated from few doses,"EPHA4; compound concentrations: 100 nM and 1000 nM (sheet 'Samples'), CATDS: 1.4543255052935199E-2",0.263 µM
same,potency estimated from few doses,"EPHA5; compound concentrations: 100 nM and 1000 nM (sheet 'Samples'), CATDS: 2.0414571032165901E-2",0.153 µM
same,potency estimated from few doses,"EPHB2; compound concentrations: 100 nM and 1000 nM (sheet 'Samples'), CATDS: 1.7636169639023699E-2",0.191 µM
same,potency estimated from few doses,"EPHB4; compound concentrations: 100 nM and 1000 nM (sheet 'Samples'), CATDS: 2.15431657098582E-2",0.141 µM
same,potency estimated from few doses,"MARK3; compound concentrations: 100 nM and 1000 nM (sheet 'Samples'), CATDS: 8.4864305198955707E-3",0.848 µM
same,potency estimated from few doses,"PIP4K2C; compound concentrations: 100 nM and 1000 nM (sheet 'Samples'), CATDS: 8.2219500153899797E-3",0.93 µM
same,potency estimated from few doses,"PRKACA; compound concentrations: 100 nM and 1000 nM (sheet 'Samples'), CATDS: 8.4640851007318392E-3",0.854 µM
same,potency estimated from few doses,PRKACB; CATDS: 9.3487346254019794E-3,0.654 µM
same,potency estimated from few doses,"PRKAG2; compound concentrations: 100 nM and 1000 nM (sheet 'Samples'), CATDS: 1.04447346657642E-2",0.503 µM
same,potency estimated from few doses,"RPS6KA4; compound concentrations: 100 nM and 1000 nM (sheet 'Samples'), CATDS: 7.6189107816006501E-3",1.19 µM
same,potency estimated from few doses,"TNK1; compound concentrations: 100 nM and 1000 nM (sheet 'Samples'), CATDS: 1.8006750719606699E-2",0.185 µM
CN(c1ccc(NC(=O)N2CCN(CCCN3CCOCC3)CC2)cc1)c1ccnc(Nc2ccc(CS(C)(=O)=O)cc2)n1.Cl [GW830899A],potency estimated from few doses,"AURKA; compound concentrations: 100 nM and 1000 nM (sheet 'Samples'), CATDS: 2.4317426688995499E-2",0.955 µM
same,potency estimated from few doses,"CAMKK2; compound concentrations: 100 nM and 1000 nM (sheet 'Samples'), CATDS: 1.7762622720353199E-2",2.19 µM
same,potency estimated from few doses,"EPHA4; compound concentrations: 100 nM and 1000 nM (sheet 'Samples'), CATDS: 2.15154621578117E-2",1.27 µM
same,potency estimated from few doses,"EPHA5; compound concentrations: 100 nM and 1000 nM (sheet 'Samples'), CATDS: 2.2767251891404602E-2",1.11 µM
same,potency estimated from few doses,"MARK3; compound concentrations: 100 nM and 1000 nM (sheet 'Samples'), CATDS: 1.9647586530532599E-2",1.61 µM
same,potency estimated from few doses,PRKACB; CATDS: 1.9426092751651199E-2,1.66 µM
CCn1c(-c2nonc2N)nc2c(C#CC(C)(C)O)nc(OC[C@@H](N)c3ccccc3)cc21 [GSK938890A],potency estimated from few doses,"PRKACA; compound concentrations: 100 nM and 1000 nM (sheet 'Samples'), CATDS: 0.21319960399835",0.0226 µM
same,potency estimated from few doses,PRKACB; CATDS: 0.177486762785802,0.0308 µM
Cl.Nc1c(C(=O)c2cccc(C#CCN3CCCCC3)c2)cnn1-c1ccc(F)cc1 [RO1154461-001],potency estimated from few doses,ATM; CATDS: 2.8189903331148802E-2,0.161 µM
same,potency estimated from few doses,"AURKA; compound concentrations: 100 nM and 1000 nM (sheet 'Samples'), CATDS: 1.31144942702613E-2",0.784 µM
same,potency estimated from few doses,"CAMKK2; compound concentrations: 100 nM and 1000 nM (sheet 'Samples'), CATDS: 1.2329030932227101E-2",0.934 µM
same,potency estimated from few doses,"CHEK1; compound concentrations: 100 nM and 1000 nM (sheet 'Samples'), CATDS: 1.05759590598224E-2",1.55 µM
same,potency estimated from few doses,"EPHA4; compound concentrations: 100 nM and 1000 nM (sheet 'Samples'), CATDS: 1.83423267934671E-2",0.356 µM
same,potency estimated from few doses,"EPHA5; compound concentrations: 100 nM and 1000 nM (sheet 'Samples'), CATDS: 2.15215497869925E-2",0.26 µM
same,potency estimated from few doses,"EPHB2; compound concentrations: 100 nM and 1000 nM (sheet 'Samples'), CATDS: 2.8724117835498601E-2",0.156 µM
same,potency estimated from few doses,"EPHB4; compound concentrations: 100 nM and 1000 nM (sheet 'Samples'), CATDS: 3.5435159362778398E-2",0.111 µM
same,potency estimated from few doses,"MARK3; compound concentrations: 100 nM and 1000 nM (sheet 'Samples'), CATDS: 9.8950713499473906E-3",2.03 µM
same,potency estimated from few doses,"PIP4K2C; compound concentrations: 100 nM and 1000 nM (sheet 'Samples'), CATDS: 1.00291751764076E-2",1.91 µM
same,potency estimated from few doses,"PRKACA; compound concentrations: 100 nM and 1000 nM (sheet 'Samples'), CATDS: 1.0779981289506101E-2",1.44 µM
same,potency estimated from few doses,PRKACB; CATDS: 1.14120731511483E-2,1.19 µM
same,potency estimated from few doses,"TNK1; compound concentrations: 100 nM and 1000 nM (sheet 'Samples'), CATDS: 4.5946833879509097E-2",0.0755 µM
CNC(=O)c1ccccc1Nc1nc(Nc2ccc(N3CCOCC3)cc2)ncc1Cl.Cl [GSK1576028A],potency estimated from few doses,AURKA; [1],0.011 µM
same,potency estimated from few doses,MAPK10,0.0601 µM
same,potency estimated from few doses,MAPK9,0.22 µM
same,potency estimated from few doses,PRKAG2; [1],0.587 µM
same,potency estimated from few doses,RPS6KA4; [1],0.427 µM
same,potency estimated from few doses,STK4,0.675 µM
same,potency estimated from few doses,TNK1; [1],0.00793 µM

# Source: PMC11062922 (Nature Chemical Biology, 2023)
